From PubChem BioAssay
Calls of active or inactive are those of the source.

Tests used:
Albumin (Bos taurus) = Albumin (Bos taurus) (UniProt P02769); experiment: compounds binding labelled BSA control protein – biochemical, small-molecule microarray, Alexa647 label, 635/667 nm fluorescence, artefact control for SMM control protein annotation, profiling panel (AID 1118); conditions: BSA-A647 binding, fluorescence 635 nm, higher = more signal;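 note: score merges 667 nm emission intensity and signal-to-noise per printed compound spot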
Chain of Albumin (Bos taurus) (P02769 whole entry, looked up): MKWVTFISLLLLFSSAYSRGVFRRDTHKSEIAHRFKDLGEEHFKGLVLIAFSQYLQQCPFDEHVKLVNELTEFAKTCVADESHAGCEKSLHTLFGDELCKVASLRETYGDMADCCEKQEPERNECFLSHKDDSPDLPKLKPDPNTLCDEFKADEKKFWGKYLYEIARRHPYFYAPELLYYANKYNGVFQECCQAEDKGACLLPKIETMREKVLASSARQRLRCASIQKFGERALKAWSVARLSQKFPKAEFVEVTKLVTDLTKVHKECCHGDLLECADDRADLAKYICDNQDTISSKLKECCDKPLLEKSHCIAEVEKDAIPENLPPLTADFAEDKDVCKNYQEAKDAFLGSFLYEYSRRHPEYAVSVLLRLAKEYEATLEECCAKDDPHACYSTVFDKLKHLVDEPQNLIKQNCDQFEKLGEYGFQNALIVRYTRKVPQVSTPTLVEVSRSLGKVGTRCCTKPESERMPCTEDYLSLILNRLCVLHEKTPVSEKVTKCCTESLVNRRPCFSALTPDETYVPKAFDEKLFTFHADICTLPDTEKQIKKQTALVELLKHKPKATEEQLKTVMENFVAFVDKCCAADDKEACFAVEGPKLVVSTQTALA

[1] = probe aXIP binding to arrayed compounds – biochemical, NeuroSMM set, 635/667 nm fluorescence, primary screen (AID 1119); conditions: small-molecule microarray, higher = more signal, called active from +8 up or from −8 down;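 note: probe is the protein aXip251-270 applied at 1 µg/mL to compound-printed slides; binding of probe to printed compounds measured as 667 nm fluorescence plus signal to noise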
[2] = probe aNOTCH3 binding on compound microarray – biochemical, small-molecule microarray, 635/667 nm fluorescence, primary screen (AID 1120); conditions: higher = more signal;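 note: probe is a biotin-tagged antibody raised against NOTCH3 rather than NOTCH3 protein; score merges spot fluorescence near 667 nm with spot signal to noise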
[3] = probe aNOTCH2 binding on compound microarray – biochemical, small-molecule microarray, 635/667 nm fluorescence, primary screen (AID 1121); conditions: higher = more signal;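 note: score merges feature fluorescence read at 667 nm with its signal to noise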
[4] = target: Carbonic anhydrase 2 (Homo sapiens) (UniProt P00918); experiment: compounds binding carbonic anhydrase 2 – biochemical, small-molecule microarray, Alexa647-labelled CAII, profiling panel (AID 1122); conditions: CAII-A647 binding fluorescence, higher = more signal
[5] = COS7 lysate on small-molecule microarray, probe aHis, 635 nm (AID 1123); conditions: COS7 cell lysate, fluorescence, higher = more signal;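 note: z-score combines 667nm fluorescence intensity with signal-to-noise per printed compound spot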
[6] = probe aLAP1 signal on lysate-treated microarray – cell lysate, small-molecule microarray, COS7 lysate, primary screen (AID 1124); conditions: probe aLAP1, fluorescence, higher = more signal;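 note: lysate comes from COS7 cells expressing LAP1 and is applied at 0.3 µg/mL; score merges spot fluorescence near 667 nm with signal-to-noise over triplicate slides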
Sam68 (KHDRBS1) = experiment: compounds binding KHDRBS1 protein – biochemical, small-molecule microarray, 635 nm fluorescence, primary screen (AID 1125); conditions: higher = more signal;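 note: score merges 667 nm channel intensity with signal to noise over triplicate slides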
[7] = test system: Chordin-like protein 2 (CHRDL2); experiment: compounds binding chordin-like 2 – biochemical, small-molecule microarray, 635 nm fluorescence, primary screen (AID 1126); conditions: fluorescence 635 nm, higher = more signal;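 note: printed compound slides probed with Chrdl2 protein at 4 µg/mL for 1 h at 4 C; score merges 667 nm emission intensity with signal to noise over three replicate slides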
[8] = target: Concanavalin-A (Canavalia ensiformis) (UniProt P02866); experiment: compounds binding concanavalin A lectin – biochemical, small-molecule microarray, Alexa647 label, 635 nm, artefact control for SMM control protein annotation, primary screen (AID 1127); conditions: ConA-A647 binding fluorescence, higher = more signal;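 note: z combines 667 nm emission intensity with signal-to-noise across three replicate slides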
Chain of Concanavalin-A (Canavalia ensiformis) (P02866 whole entry, looked up): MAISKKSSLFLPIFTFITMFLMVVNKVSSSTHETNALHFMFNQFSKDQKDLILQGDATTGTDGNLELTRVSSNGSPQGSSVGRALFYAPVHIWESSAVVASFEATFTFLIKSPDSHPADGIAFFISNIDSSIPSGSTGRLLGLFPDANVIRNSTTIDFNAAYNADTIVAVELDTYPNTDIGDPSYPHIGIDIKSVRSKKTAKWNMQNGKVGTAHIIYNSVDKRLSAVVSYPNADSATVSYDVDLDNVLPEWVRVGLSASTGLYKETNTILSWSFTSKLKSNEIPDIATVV

[9] = compounds binding Alexa647 anti-His antibody – biochemical, small-molecule microarray, 635 nm fluorescence, artefact control for SMM control protein annotation, primary screen (AID 1128); conditions: higher = more signal;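 note: score merges feature fluorescence with signal-to-noise for each printed compound spot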
[10] = test system: Human papillomavirus type 1a E7 protein (residues 1-88); experiment: HPV1a E7 small-molecule binders, primary screen, biochemical, small-molecule microarray, residues 1-88, 635 nm (AID 1129); conditions: small-molecule microarray binding, fluorescence 635 nm; higher = more signal
[11] = target: Focal adhesion kinase 1 (Homo sapiens) (UniProt Q05397); experiment: PTK2 protein binding on printed compound slides – biochemical, small-molecule microarray, 635/667 nm fluorescence, BSA, DTT, primary screen (AID 1130); conditions: 635 nm fluorescence, higher = more signal;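 note: composite of spot emission at 667 nm and signal to noise over triplicate slides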
Chain of Focal adhesion kinase 1 (Homo sapiens) (Q05397 whole entry, looked up): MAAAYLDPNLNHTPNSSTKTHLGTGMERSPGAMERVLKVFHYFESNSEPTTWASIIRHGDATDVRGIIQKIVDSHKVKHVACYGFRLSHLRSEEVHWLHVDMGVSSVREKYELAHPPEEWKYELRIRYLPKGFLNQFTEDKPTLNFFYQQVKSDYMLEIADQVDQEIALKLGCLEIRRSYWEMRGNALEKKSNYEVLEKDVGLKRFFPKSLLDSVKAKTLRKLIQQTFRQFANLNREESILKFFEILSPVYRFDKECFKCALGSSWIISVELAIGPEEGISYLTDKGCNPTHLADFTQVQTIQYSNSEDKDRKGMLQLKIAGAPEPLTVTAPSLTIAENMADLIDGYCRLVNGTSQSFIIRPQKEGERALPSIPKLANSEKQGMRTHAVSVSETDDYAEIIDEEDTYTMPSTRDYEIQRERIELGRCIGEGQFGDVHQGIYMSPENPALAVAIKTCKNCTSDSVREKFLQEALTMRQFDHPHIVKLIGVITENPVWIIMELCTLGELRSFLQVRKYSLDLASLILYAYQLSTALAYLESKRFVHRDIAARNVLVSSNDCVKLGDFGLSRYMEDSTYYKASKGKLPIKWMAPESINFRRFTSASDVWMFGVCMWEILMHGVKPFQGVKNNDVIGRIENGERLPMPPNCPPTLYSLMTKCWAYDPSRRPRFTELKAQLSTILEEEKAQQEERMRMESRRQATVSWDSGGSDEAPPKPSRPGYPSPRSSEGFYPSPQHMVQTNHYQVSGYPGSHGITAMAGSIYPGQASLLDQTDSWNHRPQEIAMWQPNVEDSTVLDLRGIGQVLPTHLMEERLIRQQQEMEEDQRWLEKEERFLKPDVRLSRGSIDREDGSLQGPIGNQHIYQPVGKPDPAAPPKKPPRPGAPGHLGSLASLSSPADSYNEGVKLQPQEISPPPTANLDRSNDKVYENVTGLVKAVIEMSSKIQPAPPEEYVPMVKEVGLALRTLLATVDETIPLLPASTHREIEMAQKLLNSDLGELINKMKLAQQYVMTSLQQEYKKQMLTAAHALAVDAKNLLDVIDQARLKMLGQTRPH

[12] = test system: Fibrinogen (Alexa647-labelled); experiment: Alexa647-fibrinogen binding to printed small molecules – biochemical, small-molecule microarray, 635/667 nm fluorescence, artefact control for SMM control-protein annotation, profiling panel (AID 1131); conditions: fibrinogen-A647 binding fluorescence, higher = more signal;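 note: z-score merges 667 nm fluorescence with per-spot signal-to-noise over triplicate slides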
[13] = target: Follistatin (Homo sapiens) (UniProt P19883); experiment: FST protein binding to printed compounds – biochemical, small-molecule microarray, 635/667 nm fluorescence, primary screen (AID 1132); conditions: 635 nm fluorescence, higher = more signal
Chain of Follistatin (Homo sapiens) (P19883 whole entry, looked up): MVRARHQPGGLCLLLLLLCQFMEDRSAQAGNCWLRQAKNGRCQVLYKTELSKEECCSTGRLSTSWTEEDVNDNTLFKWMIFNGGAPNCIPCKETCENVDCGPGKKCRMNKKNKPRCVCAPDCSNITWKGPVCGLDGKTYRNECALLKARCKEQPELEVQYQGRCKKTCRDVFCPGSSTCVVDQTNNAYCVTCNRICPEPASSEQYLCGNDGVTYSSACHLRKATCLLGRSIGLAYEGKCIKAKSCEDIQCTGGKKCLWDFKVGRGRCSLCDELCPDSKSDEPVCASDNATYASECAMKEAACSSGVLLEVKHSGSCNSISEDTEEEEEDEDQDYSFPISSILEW

[14] = target: Fibroblast growth factor 2 (Homo sapiens) (UniProt P09038); experiment: basic fibroblast growth factor binding to printed compounds – biochemical, small-molecule microarray, 635/667 nm fluorescence, primary screen (AID 1133); conditions: FGF2, fluorescence 635/667, higher = more signal
Chain of Fibroblast growth factor 2 (Homo sapiens) (P09038 whole entry, looked up): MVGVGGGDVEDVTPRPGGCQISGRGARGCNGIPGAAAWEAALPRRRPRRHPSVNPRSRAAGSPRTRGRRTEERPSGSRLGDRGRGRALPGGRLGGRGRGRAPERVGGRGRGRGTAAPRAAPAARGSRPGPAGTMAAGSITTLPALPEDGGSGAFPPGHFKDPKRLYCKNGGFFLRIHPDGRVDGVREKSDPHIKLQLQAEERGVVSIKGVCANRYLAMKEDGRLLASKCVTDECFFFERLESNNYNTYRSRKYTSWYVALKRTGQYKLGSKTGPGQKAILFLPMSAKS

[15] = JC-1 mitochondrial potential readout, lung cancer cells – cell-based, A549, JC-1 fluorescence, basal, 24 h, 100 nL, profiling panel (AID 1138); conditions: higher = more signal;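 note: A549 lung adenocarcinoma cells under basal conditions with no added stimulus; test concentration not given here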
Lefty1 = Lefty1 protein binding to printed compounds – biochemical, small-molecule microarray, 635/667 nm fluorescence, primary screen (AID 1139); conditions: fluorescence 635/667, higher = more signal
[16] = test system: wheat germ agglutinin (Triticum aestivum), Alexa647-labelled; experiment: Alexa647-WGA lectin binding to printed small molecules – biochemical, small-molecule microarray, 635/667 nm fluorescence, artefact control for SMM control-protein annotation, profiling panel (AID 1140); conditions: WGA-A647 binding, 635 nm fluorescence, higher = more signal;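 note: score merges 667 nm feature emission with signal to noise over triplicate slides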
[17] = target: Luciferin 4-monooxygenase (Photinus pyralis) (UniProt P08659); experiment: inhibition of purified Photinus pyralis luciferase – biochemical, luminescence, purified enzyme, 2006 set, primary screen (AID 1141); conditions: purified firefly luciferase, SteadyGlo luminescence, 30 min; higher = more signal, called active from +8 up or from −8 down;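 note: cell-free assay with purified firefly luciferase at 100 ng per well in PBS; test concentration not given here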
Chain of Luciferin 4-monooxygenase (Photinus pyralis) (P08659 whole entry, looked up): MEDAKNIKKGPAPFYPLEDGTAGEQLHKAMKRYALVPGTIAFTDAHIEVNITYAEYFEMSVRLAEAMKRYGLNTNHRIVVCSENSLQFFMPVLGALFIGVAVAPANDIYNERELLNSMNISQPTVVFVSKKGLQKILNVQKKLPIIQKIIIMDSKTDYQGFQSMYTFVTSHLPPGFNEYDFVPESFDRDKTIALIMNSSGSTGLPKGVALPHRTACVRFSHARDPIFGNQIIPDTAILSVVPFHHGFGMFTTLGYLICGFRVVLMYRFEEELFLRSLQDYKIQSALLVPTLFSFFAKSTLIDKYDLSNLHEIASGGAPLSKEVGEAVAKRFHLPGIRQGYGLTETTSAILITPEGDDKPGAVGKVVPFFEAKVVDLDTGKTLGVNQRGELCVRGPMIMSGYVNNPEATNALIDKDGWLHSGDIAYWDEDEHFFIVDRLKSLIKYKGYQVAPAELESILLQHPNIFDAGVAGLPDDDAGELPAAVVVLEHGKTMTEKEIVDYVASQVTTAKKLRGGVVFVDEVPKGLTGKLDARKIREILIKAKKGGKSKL

Structure (SMILES)	composite z-score (Albumin (Bos taurus))	composite Z-score [1]	composite z-score [2]	composite z-score [3]	composite z-score [4]	composite z-score [5]	composite z-score [6]	composite z-score (Sam68 (KHDRBS1))	composite z-score [7]	composite z-score [8]	composite z-score [9]	composite z-score [10]	composite z-score [11]	composite z-score [12]	composite z-score [13]	composite z-score [14]	z-score [15]	composite z-score (Lefty1)	composite z-score [16]	z-score [17]
COCCOC(=O)N1C(=O)[C@@]2(c3ccccc31)[C@H](C(=O)N1CCN(c3ncccn3)CC1)[C@H]1C(=O)O[C@H](c3ccccc3)[C@H](c3ccccc3)N1[C@@H]2c1ccc(OCCO)cc1	0.329	2.41 (inactive)	0.32	-0.0029	0.512	1.36	0.341	1.12	0.292	1.13	2.77	1.21	2.12	0.967	1.23	0.891	-0.587	0.612	0.965	-1.3 (inactive)
CC(C)(C)OC(=O)CC[C@]1(C(=O)NCCN2CCOCC2)N=C(c2ccc(OCCCO)cc2)O[C@H]1c1ccccc1	0.824	-0.985 (inactive)	0.0636	-0.075	0.745	2.28	-0.657	0.218	-1.21	1.16	2.21	0.358	0.75	0.955	-0.0269	-0.397	1.21	-0.964	0.391	-1.16 (inactive)
CC(C)CN1C(=O)[C@@]2(Cc3ccccc31)c1ccccc1C(=O)N(Cc1ccccc1C(F)(F)F)[C@H]2c1ccc(CO)cc1	-0.139	0.174 (inactive)	-0.172	-0.157	-0.381	-0.562	-0.438	-2.12	-0.846	0.027	-0.372	-1.18	-0.315	-0.921	-0.596	-0.425	0.39	0.636	-0.0876	1.11 (inactive)
COCCOC(=O)N1C(=O)[C@@]2(c3cc(C#CC4(O)CCCCCC4)ccc31)[C@H](C(N)=O)[C@H]1C(=O)O[C@H](c3ccccc3)[C@H](c3ccccc3)N1[C@@H]2c1ccccc1OCCO	0.199	-0.526 (inactive)	-0.6	-0.219	0.541	2	0.591	1.31	0.369	0.845	1.84	1.22	0.988	0.662	1.17	1.56	-0.994	0.569	0.26	-0.806 (inactive)
O=C(N1CCCCC1)[C@@]1(Cc2ccccc2)COC(c2ccc(OCCCO)cc2)=N1	0.874	0.986 (inactive)	0.501	0.313	0.714	2.44	0.409	1.33	-0.729	0.892	1.85	1.2	0.195	0.96	0.475	1.3	1.22	-0.211	1.12	-0.117 (inactive)
C=CC[C@H](OC(=O)Nc1ccc(OC)cc1)c1ccc(O)c2ccccc12	-0.343	-0.192 (inactive)	0.0539	-0.124	0.289	0.865	-0.0938	1.3	1.18	1.09	1.15	1.16	0.531	0.305	1.3	1.64	-1.43	0.907	0.616	-6.26 (inactive)
CN(C)CCCCNC(=O)[C@H]1C[C@H]2C(=O)N3CCC[C@H]3C(=O)N2[C@H]1c1ccc(O)cc1	-0.813	0.11 (inactive)	-0.738	-0.5	0.666	1.44	-0.642	-1.11	0.0994	-0.397	-0.268	-1.6	-0.401	-1.05	0.443	-1.01	-0.983	-0.428	-0.534	0.501 (inactive)
CC(C)C(O)C1C=CC2C(=O)N(C)C(=O)C2N1N(c1ccccc1)c1ccccc1 (stereo not given)	0.736	0.491 (inactive)	-0.047	-0.0482	0.697	0.986	-0.37	-0.797	-1.17	-0.847	0.545	-0.735	0.523	0.597	-0.0394	-0.926	0.953	-0.852	0.357	0.734 (inactive)
COCCOC(=O)N1C(=O)[C@@]2(c3cc(C#Cc4ccc(OC)cc4)ccc31)[C@H](C(=O)N1CCCCCCC1)[C@H]1C(=O)O[C@H](c3ccccc3)[C@H](c3ccccc3)N1[C@@H]2c1ccc(O)cc1	-0.617	0.527 (inactive)	0.807	0.0137	0.168	0.234	0.421	1.15	0.643	0.692	-0.0844	1.12	0.277	0.205	1.38	0.541	-1.42	1.04	0.351	-0.0524 (inactive)
CC(=O)n1cc(C(O)C2C=CC3C(=O)N(Cc4ccccc4)C(=O)C3N2n2cnnc2)c2ccccc21 (stereo not given)	0.136	-0.213 (inactive)	0.0576	-0.0304	0.444	0.983	0.281	-0.0572	-0.243	0.458	0.483	0.0022	0.418	0.948	0.0251	-0.465	-0.463	0.204	0.505	0.702 (inactive)
NC(=O)N1C(=O)C2C(C1=O)C1C=C(CCCO)C2C(c2cccs2)N1Cc1cc2c(cc1Br)OCO2 (stereo not given)	0.429	-0.483 (inactive)	-0.0328	-0.12	0.757	1.04	-0.0752	0.234	-0.663	0.827	2.23	-0.212	1.67	0.87	0.192	-0.681	0.707	0.574	0.851	-0.062 (inactive)
COCCOC(=O)N1C(=O)[C@@]2(c3cc(C#CC4(O)CCCCCC4)ccc31)[C@H](C(=O)N1CCCCCCC1)[C@H]1C(=O)O[C@H](c3ccccc3)[C@H](c3ccccc3)N1[C@@H]2c1ccc(OCCO)cc1	0.513	3.82 (inactive)	1.73	0.819	0.705	3.34	1.35	1.29	1.52	1.14	2.68	1.24	1.13	0.95	1.49	1.77	-1.18	1.7	1.09	-2.13 (inactive)
CC(C)(C)OC(=O)CC[C@@]1(C(=O)O)N=C(c2ccc(OCCCO)cc2)O[C@@H]1c1ccccc1CN=[N+]=[N-]	0.939	0.242 (inactive)	0.1	0.046	0.849	2.23	0.312	0.76	-0.309	1.18	2.7	0.807	0.399	0.85	0.367	-0.279	0.792	-0.816	0.851	-2.19 (inactive)
COCCOC(=O)N1C(=O)[C@@]2(c3cc(C#CC4=CCCCC4)ccc31)[C@H](c1ccc(O)cc1)N1[C@H](c3ccccc3)[C@H](c3ccccc3)OC(=O)[C@H]1[C@@H]2C(=O)Nc1nc2ccccc2s1	0.802	-0.202 (inactive)	0.302	-0.121	0.556	2.78	0.657	1.32	0.206	1.12	0.494	1.21	0.822	0.93	0.862	1.08	-1.94	1.52	0.657	-0.946 (inactive)
CCC[C@@H]1C[C@@]1(CCC)[C@@H](NP(=O)(c1ccccc1)c1ccccc1)c1ccc(Cl)cc1	-0.811	-1.49 (inactive)	0.0306	-0.0166	-0.0589	0.772	0.38	0.179	0.603	-0.765	-0.649	-0.472	-0.371	-0.428	-0.216	-0.475	-1.22	-0.413	-0.619	1.71 (inactive)
